The list is not random: actives were taken first. Their share in the collection is about 4.1%.
hcDAF-12 act = H. contortus DAF-12 activation, primary screen. AID 652067. activation, % at 6.8 µM. HEK293 hcDAF-12 lit1-tk-luc reporter, luminescence; 0% DMSO, 100% Δ7-dafachronic acid. 370,000 compounds, 1.4% hits;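 active = activation above the mean of all tested compounds plus 3 SD, cut at about 5.5% in these data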;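 also: 100% = response to 3 µM Δ7-dafachronic acid high control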
ssDAF12 agonist = S. stercoralis DAF-12 activation, primary screen; 370,000 compounds, 1% hits; HEK293 ssDAF-12/GRIP1 lit1-tk-luc reporter, luminescence; % of 3 µM dafachronic acid response; activation, % at 6.8 µM;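 active = activation above the mean over all tested compounds plus 3 SD, cut at about 0.9% in these data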;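 also: 0% = DMSO-only wells and 100% = 3 µM delta7-dafachronic acid wells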
DAX1 inh-1 = inhibitors of human orphan nuclear receptor DAX1 (NR0B1); HEK293 Gal4-DAX1 luciferase reporter, luminescence; inhibition, % at 6.75 µM; 340,000 compounds, 0.99% hits; AID 504766;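 active = inhibition above the mean over all tested compounds plus 3 SD, cut at about 4.2% in these data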;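 also: 0% = DAX1-transfected cells with DMSO and 100% = empty-vector control cells with DMSO; inhibition shows as a rise in luminescence from relieved DAX1 repression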
Target sequence (P51843 207-470 limits assumed): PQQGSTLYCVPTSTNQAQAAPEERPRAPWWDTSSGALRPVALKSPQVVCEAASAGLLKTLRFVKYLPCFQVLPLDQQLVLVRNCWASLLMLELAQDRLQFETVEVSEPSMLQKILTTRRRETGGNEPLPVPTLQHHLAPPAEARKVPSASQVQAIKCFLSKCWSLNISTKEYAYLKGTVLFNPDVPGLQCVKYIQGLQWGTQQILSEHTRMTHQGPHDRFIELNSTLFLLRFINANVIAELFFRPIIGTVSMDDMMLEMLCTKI
DAX1 inh-2 = DAX1 (NR0B1) inhibition, primary screen; inhibition, % at 6.8 µM; 370,000 compounds, 1.1% hits; AID 652010; HEK293T StAR-luciferase reporter, SF-1/DAX-1 repression relief;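 active = inhibition above the mean over all tested compounds plus 3 SD, cut at about 3.6% in these data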;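 also: 0% = DAX-1 cells with DMSO and 100% = cells lacking DAX-1 with DMSO; higher inhibition means more luminescence from relief of DAX-1 repression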
hgDAF-12 ag = agonists of H. glycines DAF-12 nuclear receptor; HEK293 GAL4-hgDAF12 UAS-luciferase reporter, agonist luminescence; normalized to butyrate control; activation, % at 6.8 µM; AID 687014; 370,000 compounds, 1.8% hits;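 active = activation above a cutoff set at the mean of all screened compounds plus 3 SD, cut at about 10% in these data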;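 also: 0% = DMSO wells and 100% = sodium butyrate wells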
LXRb hcDAF ctr = activates human LXR-beta, counter-screen for hcDAF-12 agonists. 3,400 tested, under 10 active. HEK293 Gal4-LXR tk-luc reporter, luminescence, 24 h; normalized: DMSO 0%, positive control 100%. activation, % at 6.8 µM. shares compounds with hcDAF-12 act;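 active = mean percent activation of the reporter above a cutoff set as the average over tested compounds plus their standard deviation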
hcDAF12 conf = confirmation of H. contortus DAF-12 agonists. shares compounds with hcDAF-12 act. HEK293 hcDAF-12 lit1-tk-luc reporter, luminescence; % of Δ7-dafachronic acid response. activation, % at 6.8 µM. 3,400 compounds, 61% hits;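 active = mean activation across triplicate tests above the threshold derived from the earlier primary screen, cut at about 5.5% in these data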;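 also: 0% = DMSO only wells and 100% = 3 µM Δ7-dafachronic acid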
Starred values were filed as active, the others as inactive.

Screening O=C(NC(=S)Nc1ncc(Br)cc1Br)c1ccccc1 returned hcDAF-12 act 8.0*, ssDAF12 agonist 1, DAX1 inh-1 1, DAX1 inh-2 1, hgDAF-12 ag 9, LXRb hcDAF ctr 1 and hcDAF12 conf 8.7*.
For CC(C)[C@@H](CO)N1Cc2nnn(Cc3ccccc3)c2-c2ccccc2S1(=O)=O the results were hcDAF-12 act 3, ssDAF12 agonist -1, DAX1 inh-2 1 and hgDAF-12 ag 4.
Screening O=C(O)c1ccc(N=Nc2c(O)ccc3ncccc23)cc1 returned hcDAF-12 act 6.6*, ssDAF12 agonist 1, DAX1 inh-1 0, DAX1 inh-2 3, hgDAF-12 ag 12*, LXRb hcDAF ctr 1 and hcDAF12 conf 10*.
`O=C1C[C@H]2[C@H](CO)[C@@H](OC(=O)c3ccc(-c4ccccc4)cc3)C[C@H]2O1` gave hcDAF-12 act 0, ssDAF12 agonist 0, DAX1 inh-2 2 and hgDAF-12 ag 2.
`COc1ccc(Nc2nc(-c3c[nH]c4ccccc34)cs2)cc1` gave hcDAF-12 act 11*, ssDAF12 agonist 1, DAX1 inh-1 -1, DAX1 inh-2 1, hgDAF-12 ag 6, LXRb hcDAF ctr 0 and hcDAF12 conf 5.
For COc1ccc(-c2ncncc2-c2ccccc2)c(O)c1 the results were hcDAF-12 act -2, ssDAF12 agonist -1, DAX1 inh-1 1, DAX1 inh-2 0 and hgDAF-12 ag 3.
For O=C(O)C1(Nc2ccccc2Cl)CCCC1 the results were hcDAF-12 act 0, ssDAF12 agonist -1, DAX1 inh-1 -1, DAX1 inh-2 0 and hgDAF-12 ag 3.
Cc1ccc(C(=O)N/C(N)=N/c2nc3ccccc3o2)cc1 was read as hcDAF-12 act -1, ssDAF12 agonist -1, DAX1 inh-1 0, DAX1 inh-2 0 and hgDAF-12 ag 3.
For CC(=O)c1ccc(-c2ccccc2C2=CC(=O)CC(C)(C)C2=O)cc1 the results were hcDAF-12 act -2, ssDAF12 agonist 0, DAX1 inh-2 -1 and hgDAF-12 ag 3.
`COc1ccccc1/C=N\Nc1ccccc1[N+](=O)[O-]` gave hcDAF-12 act 7.0*, ssDAF12 agonist -1, DAX1 inh-1 7.9*, DAX1 inh-2 1, hgDAF-12 ag 6, LXRb hcDAF ctr 2 and hcDAF12 conf 6.4*.
O=C(Nc1ccc(Cl)cc1)c1csc(-c2ccccc2)n1 was read as hcDAF-12 act 1, ssDAF12 agonist -2, DAX1 inh-1 1, DAX1 inh-2 0 and hgDAF-12 ag 1.
For CCOC(=O)CC[C@H]1CC[C@]2(CCCN(C(=O)C3CCCC3)C2)O1 the results were hcDAF-12 act -1, ssDAF12 agonist -1, DAX1 inh-2 0 and hgDAF-12 ag -2.
`CCOC(=O)c1c(CN2CCN(C)CC2)n(-c2ccccc2)c2cc(Br)c(O)cc12` gave hcDAF-12 act -2, ssDAF12 agonist -2, DAX1 inh-1 2, DAX1 inh-2 0 and hgDAF-12 ag -1.
For O=C(O)Cc1ccc(N=Nc2c(O)c(C(=O)O)cc3ccccc23)cc1 the results were hcDAF-12 act 6.8*, ssDAF12 agonist 0, DAX1 inh-1 1, DAX1 inh-2 0, hgDAF-12 ag 10, LXRb hcDAF ctr 0 and hcDAF12 conf 1.
`COc1ccc(OC)c(NC(=O)COC(=O)/C=C/c2ccccc2Cl)c1` gave hcDAF-12 act 7.1*, ssDAF12 agonist -2, DAX1 inh-1 -1, DAX1 inh-2 0, hgDAF-12 ag 1, LXRb hcDAF ctr 0 and hcDAF12 conf 0.
`CCC1CCCCN1C(=O)c1cc2c(=O)n3cccc(C)c3nc2s1` (stereo not given) gave DAX1 inh-1 2.
For O=C(OCc1nc2ccccc2s1)c1cccc(S(=O)(=O)N2CCOCC2)c1 the results were hcDAF-12 act 7.7*, ssDAF12 agonist 1, DAX1 inh-1 2, DAX1 inh-2 2, hgDAF-12 ag 8, LXRb hcDAF ctr 1 and hcDAF12 conf 9.2*.
`Cc1ccc(NC(=O)CSc2cn[nH]n2)cc1` gave hcDAF-12 act 7.0*, ssDAF12 agonist 0, DAX1 inh-1 0, DAX1 inh-2 0, hgDAF-12 ag 1, LXRb hcDAF ctr 0 and hcDAF12 conf 1.
`CC(=O)Nc1sc2c(c1-c1nc3ccccc3s1)CN(C(C)C)CC2` gave hcDAF-12 act 14*, ssDAF12 agonist 2.5*, DAX1 inh-1 1, DAX1 inh-2 -1, hgDAF-12 ag 11*, LXRb hcDAF ctr 2 and hcDAF12 conf 17*.
`COc1ccccc1CN=c1c([N+](=O)[O-])nn(-c2ccc3c(c2)OCCO3)n1O` gave hcDAF-12 act 9.0*, ssDAF12 agonist 0, DAX1 inh-1 2, DAX1 inh-2 3, hgDAF-12 ag 11*, LXRb hcDAF ctr 0 and hcDAF12 conf 3.
For O=S(=O)(N[C@@H]1CCCC[C@H]1N1CCOCC1)c1ccc(Cl)cc1 the results were hcDAF-12 act 0, ssDAF12 agonist -1 and hgDAF-12 ag 2.
CCC(=O)NNc1nc2c(F)cccc2s1 was read as hcDAF-12 act 7.0*, ssDAF12 agonist 0, DAX1 inh-1 4, DAX1 inh-2 0, hgDAF-12 ag 5, LXRb hcDAF ctr 0 and hcDAF12 conf 4.
For O=C(c1ccc(Cl)cc1)N1CCCCC(Sc2nnc(-c3ccc4c(c3)OCO4)o2)C1=O (stereo not given) the results were hcDAF-12 act 6.9*, ssDAF12 agonist 1, DAX1 inh-1 -2, DAX1 inh-2 4.2*, hgDAF-12 ag 10*, LXRb hcDAF ctr 0 and hcDAF12 conf 2.
Cn1c(C(=O)c2ccncc2)cc2ccccc21 was read as hcDAF-12 act 1, ssDAF12 agonist -1, DAX1 inh-1 0, DAX1 inh-2 0 and hgDAF-12 ag 3.
Screening CC(=O)Nc1cc2c3ccccc3ccc2c2ccccc12 returned hcDAF-12 act 0, ssDAF12 agonist -1, DAX1 inh-1 1, DAX1 inh-2 -1 and hgDAF-12 ag 3.
CCOCCCNC(=O)c1cc2c(=O)n3cccc(C)c3nc2s1 was read as hcDAF-12 act 12*, ssDAF12 agonist 0, DAX1 inh-1 0, DAX1 inh-2 0, hgDAF-12 ag 1, LXRb hcDAF ctr 0 and hcDAF12 conf 3.

Compound activity deposited in PubChem BioAssay by The Scripps Research Institute Molecular Screening Center.
